Reference: PubChem BioAssay AID2315 (National Center for Advancing Translational Sciences (NCATS), 2010)
The whole screen tested about 290,000 compounds, of which about 27,000 (9.3%) were called active. Rule as the data show it: active = inhibition mostly above about 28% (no sharp cut-off); inactive = mostly below about 43%. The entries come from a sample that favours actives as a whole.

Assay: A qHTS for Small Molecule Inhibitors of Shiga Toxin; also: 0% is about no effect
Conditions: Vero cells, Shiga toxin protein synthesis inhibition reporter; at 38.7 µM, stronger effect = higher value
For `CCOc1cc(NC(=O)Nc2ccccc2)c(OCC)cc1NC(=O)CC`, the inhibition was -9.09% (inactive). For `OC(CNCCc1ccc(Cl)cc1Cl)COc1ccccc1` (stereo not drawn), the inhibition was 2.65% (inactive). For `N#Cc1cccc(CSc2ncnc(N)n2)c1`, the inhibition was 3.32% (inactive). With `Cc1cccn2c(=O)c(C=O)c(Nc3ccc(S(N)(=O)=O)cc3)nc12` the inhibition was 3.64% (inactive). For `O=C(Nc1ccncc1)c1ccc([N+](=O)[O-])cc1Cl`, the inhibition was -1.95% (inactive). With `O=C(O)c1ccc(N=NN2CCOCC2)cc1` the inhibition was 38.4% (active). In the case of `CCCOC(=O)Nc1ccccc1C(N)=O`, the inhibition was -12.3% (inactive). In the case of `Cc1nc2ccc(C(=O)N(C)CC3CCCN(CCc4ccc(Cl)cc4)C3)cc2[nH]1` (stereo not drawn), the inhibition was -8.28% (inactive). In the case of `O=C(Cn1c(=O)n(CC2CS2)c2ccccc21)N1CCCCC1` (stereo not drawn), the inhibition was -7.24% (inactive). For `CCn1cc(/C=C(\NC(=O)c2ccc(C)cc2)C(=O)NCCN2CCOCC2)c2ccccc21`, the inhibition was 1.24% (inactive). For `COc1ccc(N2C(=O)c3ccccc3NC2c2ccc(OC)c(CN3CCOCC3)c2)cc1` (stereo not drawn), the inhibition was 64% (active). In the case of `CCC(C)N1C(=S)SC(C)(C)C1N(O)C(=O)NC1CCCCC1` (stereo not drawn), the inhibition was -10.6% (inactive). With `CCNc1nc(-c2cc3ccccc3o2)cs1` the inhibition was 83.5% (active). With `Cc1ccc(-c2csc(NC(=O)Cc3cccs3)n2)cc1C` the inhibition was 37.6% (inactive). For `COc1ccc(C(=O)NC2CC(C)(C)NC(C)(C)C2)cc1OC`, the inhibition was 2.67% (inactive). With `CC(C)[C@H](NC(=O)N1CCn2c1nc1ccccc12)C(=O)NC1CC1` the inhibition was 25.9% (inactive). In the case of `CN(C)/C=C(/C(=O)c1ccc(F)cc1)S(=O)(=O)c1ccc(F)cc1`, the inhibition was 58.3% (inactive). For `C[C@H]1CCC(=O)N([C@H](CSc2ccccc2)Cc2ccccc2)CC1`, the inhibition was 6.56% (inactive). With `Cc1ccc(/C([O-])=C(/C(=S)NCc2ccco2)[n+]2ccccc2)cc1[N+](=O)[O-]` the inhibition was -8.48% (inactive). With `COc1ccc(NC(=O)NNC(=O)COc2cc(C)c(Cl)c(C)c2)c(OC)c1` the inhibition was -7.12% (inactive). With `COc1ccc(CC(=O)NC2CCSc3ccccc32)cc1OC` (stereo not drawn) the inhibition was -2.96% (inactive). With `CC(C(=O)N=Nc1c(O)n(C)c2ccc(Br)cc12)n1cnc2ccccc2c1=O` (stereo not drawn) the inhibition was -6.1% (inactive). For `Cn1c(SCC(=O)c2ccc(F)cc2)nnc1-c1ccccn1`, the inhibition was 21.4% (inactive). With `CC1=C(C(N)=O)C(c2ccc(F)cc2)n2nc(CCCO)nc2N1` (stereo not drawn) the inhibition was -5.77% (inactive). In the case of `CCOC(=O)N1CCC(N2Cc3cccc(C(=O)Nc4c(C)cccc4CC)c3C2=O)CC1`, the inhibition was 3.74% (inactive). With `O=Cc1c(NCCCN2CCCC2=O)c2ccccc2[nH]c1=O` the inhibition was 7.22% (inactive). In the case of `Cn1c(=NC(=O)c2ccc3c(c2)OCCO3)sc2cc(S(C)(=O)=O)ccc21`, the inhibition was 2.16% (inactive). For `O=C(Nc1ccc(Cl)cn1)Nc1cccs1`, the inhibition was 65.7% (active). With `COC(=O)c1cc(NC2c3ccccc3C(=O)N2c2ccc(Cl)cn2)cc(C(=O)OC)c1` (stereo not drawn) the inhibition was 27.1% (inactive). For `O=C(NCCc1ccc(Cl)cc1)C1CCCN1C(=O)NCc1ccccc1` (stereo not drawn), the inhibition was 2.06% (inactive). In the case of `COc1cc(/C=N\NC(=O)C2C(=O)NCC2c2ccccc2)cc(OC)c1O` (stereo not drawn), the inhibition was -11.2% (inactive). In the case of `Cc1ccc(S(=O)(=O)N2CCN=C2SCc2c(F)cccc2Cl)cc1`, the inhibition was -2.63% (inactive). For `COc1ccc(N/C=C(\C2OC(=O)c3ccccc32)[N+](=O)[O-])cc1` (stereo not drawn), the inhibition was 15.2% (inactive). For `CCN(C(=O)COc1ccc(C(=O)c2ccccc2)cc1)c1ccccc1`, the inhibition was -10.2% (inactive). In the case of `COc1cccc(/C=N\NC(=O)C2=NNC(=O)C2C)c1O` (stereo not drawn), the inhibition was 66.4% (active). For `COc1ccc(S(=O)(=O)N2CN(CCc3ccc(OC)c(OC)c3)c3nc4ccccc4nc32)cc1`, the inhibition was -10.2% (inactive). With `Cc1ccc(NS(=O)(=O)c2cn(C)c(=O)n(C)c2=O)c(C)c1` the inhibition was 3.31% (inactive). In the case of `CN1C2C=C(N(C(=O)c3ccc(Cl)cc3)c3ccccc3)CC1CC2` (stereo not drawn), the inhibition was -14.6% (inactive). In the case of `COc1ccc(S(=O)(=O)NNC(=O)Nc2ccc(C)cc2)c(OC)c1`, the inhibition was -5.98% (inactive). In the case of `O=C(Nc1cccc(NC(=O)c2ccccc2[N+](=O)[O-])c1)c1ccccc1Cl`, the inhibition was 30.9% (inactive). For `CCOC(=O)c1c(-c2ccccc2)oc2cc(Br)c(O)c(C=O)c12`, the inhibition was 3% (inactive). In the case of `O=C(CNC(=O)c1ccc(Br)o1)Nc1ccccc1`, the inhibition was -4.27% (inactive). In the case of `Cc1cc2cc(CNC(=O)c3cccs3)ccc2[nH]1`, the inhibition was 21.3% (active). With `Cc1cc(N(C)C)nc(Cl)n1` the inhibition was -9.68% (inactive). For `Cc1ccccc1NC(=O)CCOc1ccccc1`, the inhibition was 58% (active). With `O=C(c1ccc(S(=O)(=O)c2ccccc2)cc1)N1CCCCCC1` the inhibition was 1.55% (inactive). For `CN1CCN(c2ccccc2NC(=O)COc2ccc(C3CCCCC3)cc2)CC1`, the inhibition was 16.9% (inactive). With `Cc1cc2c(cc1S(=O)(=O)CCC(=O)NCc1ccccc1)OCC(=O)N2` the inhibition was 9.17% (inactive). With `CCN(CCCNC(=O)c1ccc2c(c1)NC(=O)CN2C)c1cccc(C)c1` the inhibition was -5.92% (inactive). In the case of `N/C(=N\OC(=O)c1cc(-c2ccccc2)nc2ccccc12)c1ccncc1`, the inhibition was 15.3% (inactive). For `CC(C)=CCN1CCN(Cc2cc3ccccc3[nH]2)CC1CCO` (stereo not drawn), the inhibition was 1.5% (inactive). For `COCCNC(=O)CCCN1C(=O)c2ccccc2Sc2ncccc21`, the inhibition was -19.8% (inactive). With `Cc1cc(N2C(=O)C(O)=C(C(=O)c3ccc(C)o3)C2c2ccc(OCc3ccccc3)cc2)no1` (stereo not drawn) the inhibition was -3.21% (inactive). With `CCOC(=O)CSc1nnc(-c2ccncc2)o1` the inhibition was -2.72% (inactive). In the case of `O=S(=O)(NC1CCCC1)c1ccc(-n2cnnn2)cc1`, the inhibition was -3.47% (inactive). For `CC(=O)Nc1ccc(NC(=O)CC2CCCC2)cc1`, the inhibition was 48.2% (active). In the case of `CC(C)(C)c1ccc(NC(=O)NCc2ccco2)cc1`, the inhibition was 74.2% (active). With `Cc1ccc(C(=O)NNC(=O)c2cc3cc4ccccc4nc3s2)cc1` the inhibition was -14.9% (inactive). In the case of `Cc1ccc(-n2cc3ccc([N+](=O)[O-])cc3n2)cc1`, the inhibition was 57.1% (active). In the case of `CCCc1cc(=O)[nH]c(SCC(=O)c2cc(C)n(CCC)c2C)n1`, the inhibition was -17.8% (inactive). For `CNC(=O)C(=O)N/N=C/c1ccccn1`, the inhibition was 35.4% (inactive). In the case of `COc1ccc(Br)cc1C(=O)Nc1cccc(C)c1C`, the inhibition was 26.5% (inactive). In the case of `O=C(COC(=O)c1cccs1)NCc1cccs1`, the inhibition was 40% (active).
